Test [1] in a line: qHTS assay for small molecule agonists of the p53 signaling pathway (AID 651631; calls by dose curve; also: nearly all actives have a fitted effect of over 15% in size). The method in brief: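 Beta-lactamase reporter activity under p53 response elements was quantified in HCT-116 cells by FRET fluorescence, following 16 h incubation with test compounds at 37 °C and 2 h substrate development at room temperature.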
For orientation: qHTS replaces the single test concentration by a dilution series.

A short description of test [2]: Caspase-3/7 induction in HepG2 cells by small molecules, qHTS assay (AID 1346978). Also: nearly all actives have a fitted effect of over 15% in size. The method in brief:
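Wild-type HepG2 cells, 2,000/well, settled 5 hr at 37 C and 5% CO2, then compound-treated for 17 hr; caspase-3/7 activity read by luminescent Caspase-Glo 3/7 after 30 min at room temperature.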

Test [3] has as its target Acetylcholinesterase (Homo sapiens) (UniProt P22303). Briefly: Acetylcholinesterase (AChE) small molecule antagonists: enzyme-based qHTS assay with human liver microsomes (AID 1347399; calls by dose curve; also: nearly all actives have a fitted effect of over 60% in size). The note with it: Potency: qHTS inhibition; outcome: qHTS inhibition. The method, boiled down:
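Recombinant human AChE (50 mU/mL in the enzyme mix) and human liver microsomes (0.25 mg/mL final) were preincubated with compound and NADPH (0.25 mg/mL final) for 30 min at 37 C. Acetylthiocholine/DTNB was then added; thiocholine was read colorimetrically after 10 min at room temperature.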

Test [4] is described as follows: qHTS assay to identify small molecule phospholipidosis (PLD) inducers (AID 1259344; active = well fitted curve in the direction sought with a large enough effect; an effect the other way counts as inactive or inconclusive). The method in brief:
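Quantitative HTS in HepG2: compound plus LipidTOX Red dye for 24 h, paraformaldehyde fixation with Hoechst 33342, widefield high-content imaging; amiodarone as positive and DMSO as negative control.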

Test [5] addresses Estrogen receptor beta (Homo sapiens) (UniProt Q92731). Briefly: qHTS assay to identify small molecule agonists of the estrogen receptor beta (ER-beta) signaling pathway (AID 1259377; active = well fitted activation curve with a large enough effect in the signal ratio in the repeat runs, not every such curve was filed as active; the % refers to the signal ratio). The method, boiled down: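 Reporter cells (HEK293T, ER-beta-UAS-bla) receive compounds or DMSO after a 6 hr pre-incubation. They then incubate 16 hr at 37C/5% CO2, and fluorescence from LiveBLAzer B/G substrate is measured after 2 hours at room temperature.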

The target of test [6] is Glucocorticoid receptor (Homo sapiens) (UniProt P04150). The test is described as follows: qHTS assay to identify small molecule antagonists of the glucocorticoid receptor (GR) signaling pathway (AID 720692; active = well fitted inhibition curve with a large enough effect in the signal ratio in the repeat runs, not every such curve was filed as active; the % refers to the signal ratio). The method in brief:
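Fluorescence from cleaved LiveBLAzer B/G FRET substrate reports GRE-driven beta-lactamase in HeLa cells; compounds are tested against 5 nM dexamethasone (final) over 18 h at 37 C, substrate incubation 2 h at room temperature.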

Test [7] has as its target Estrogen receptor (Homo sapiens) (UniProt P03372). Briefly: qHTS assay to identify small molecule antagonists of the estrogen receptor alpha (ER-alpha) signaling pathway (AID 743069; active = well fitted curve in the direction sought with a large enough effect in the signal ratio in the repeat runs, not every such curve was filed as active; the % refers to the signal ratio). The method, boiled down: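 Reporter cells (ER-alpha-bla, HEK293 background) are conditioned overnight in stripped-serum medium (2% charcoal-stripped FBS). Compound and 17beta-estradiol exposure runs 18 hr at 37C, 5% CO2.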

A short description of test [8]: qHTS assay for small molecule disruptors of the mitochondrial membrane potential (AID 720635). Also: potency is read from the fitted curve at half-maximal effect. The method, boiled down: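 HepG2 cells exposed to compound 1 hr at 37C, then Mito-MPS dye 30 min. Ratio read of aggregate (540/590 nm) versus monomer (490/535 nm) fluorescence.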
Test [9] concerns the target Androgen receptor (Homo sapiens) (UniProt P10275). The test is described as follows: qHTS assay to identify small molecule antagonists of the androgen receptor (AR) signaling pathway (AID 743035; active = well fitted inhibition curve with a large enough effect in the signal ratio in the repeat runs, not every such curve was filed as active; the % refers to the signal ratio; also: potency is read from the fitted curve at half-maximal effect). The method, boiled down:
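Cell line: GeneBLAzer AR-UAS-bla GripTite (HEK293). Stimulus: R1881 added after compound. Exposure: 16 h, 37C, 5% CO2. Readout: LiveBLAzer B/G FRET fluorescence after 2 h at room temperature.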

For test [10] the target is unchanged. Briefly: qHTS assay to identify small molecule agonists of the androgen receptor (AR) signaling pathway (AID 743036; active = well fitted activation curve with a large enough effect in the signal ratio in the repeat runs, with a control signal flat, not every such curve was filed as active; the % refers to the signal ratio). The method, boiled down: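 Following a 4 h settling period, AR-UAS-bla HEK293 cells were dosed with compounds for 16 h at 37C. A 2 h room-temperature incubation with LiveBLAzer B/G FRET substrate preceded the fluorescence measurement.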
The target is the same in test [11]. Briefly: qHTS assay to identify small molecule agonists of the androgen receptor (AR) signaling pathway using the MDA cell line (AID 743040; also: nearly all actives have a fitted effect of over 20% in size). The method in brief:
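Human breast carcinoma MDA-kb2 reporter cells (MMTV-luc, AR/GR elements) were treated for 16 h at 37C in 0% CO2 following a 5 h settling period. Signal was quantified by ONE-Glo luminescence.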

Test [12] has the same target. The test is described as follows: qHTS assay to identify small molecule antagonists of the androgen receptor (AR) signaling pathway using the MDA cell line (AID 743042; also: nearly all actives have a fitted effect of over 55% in size; also: potency is read from the fitted curve at half-maximal effect). The method, boiled down: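 MDA-kb2 breast carcinoma cells carrying MMTV-luciferase (AR/GR responsive) were co-treated with compounds and the agonist R1881 for 16 h at 37C. Inhibition read as ONE-Glo luminescence; CellTiter-Fluor fluorescence measured in parallel for cytotoxicity.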

Test [13] has as its target Nuclear receptor subfamily 1 group I member 2 (Rattus norvegicus) (UniProt Q9R1A7). The test is described as follows: Rat pregnane X receptor (rPXR) activation by small molecules, qHTS assay (AID 1346983). Also: nearly all actives have a fitted effect of over 20% in size. The note with it: rPXR luciferase reporter cells, One-Glo luminescence, 24 h; max activation: stronger effect = higher value. The method in brief: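 Cell-based rPXR activation assay: rPXR cells, 2,000 per well, rested 5hr at 37 C, then exposed to compounds in DMSO for 24 hr at 37 C. Luciferase activity read by One-Glo luminescence after 30 min at room temperature.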

For test [14], the target named is Nuclear receptor subfamily 1 group I member 2 (Homo sapiens) (UniProt O75469). The test is described as follows: Human pregnane X receptor (PXR) activation by small molecules, qHTS assay (AID 1346985). Also: nearly all actives have a fitted effect of over 40% in size. Also: potency is read from the fitted curve at half-maximal effect. The method in brief: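 DPX-2 cells (HepG2 co-transfected with a PXR response element and a CYP3A4-promoter luciferase construct) were seeded at 2,000 per well, rested 5 hr at 37C, then exposed to DMSO-dissolved compounds for 24 hr. Activation was read as luciferase luminescence.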

Unmarked numbers belong to inactive results. Records with an inconclusive call do not appear. Activity calls are given as the source filed them. Unless noted, calls follow the shape of the dose curve; as a rule, active = well fitted curve in the direction sought with a large enough effect in the repeat runs; inconclusive = weak or mixed curves; inactive = no such curve, though single readings can be large; an effect the other way counts as inactive or inconclusive.
% is scaled to controls: 0 for no effect and ±100 for the full control effect.

Estrogen receptor (Homo sapiens), sequence (P03372 whole entry, looked up): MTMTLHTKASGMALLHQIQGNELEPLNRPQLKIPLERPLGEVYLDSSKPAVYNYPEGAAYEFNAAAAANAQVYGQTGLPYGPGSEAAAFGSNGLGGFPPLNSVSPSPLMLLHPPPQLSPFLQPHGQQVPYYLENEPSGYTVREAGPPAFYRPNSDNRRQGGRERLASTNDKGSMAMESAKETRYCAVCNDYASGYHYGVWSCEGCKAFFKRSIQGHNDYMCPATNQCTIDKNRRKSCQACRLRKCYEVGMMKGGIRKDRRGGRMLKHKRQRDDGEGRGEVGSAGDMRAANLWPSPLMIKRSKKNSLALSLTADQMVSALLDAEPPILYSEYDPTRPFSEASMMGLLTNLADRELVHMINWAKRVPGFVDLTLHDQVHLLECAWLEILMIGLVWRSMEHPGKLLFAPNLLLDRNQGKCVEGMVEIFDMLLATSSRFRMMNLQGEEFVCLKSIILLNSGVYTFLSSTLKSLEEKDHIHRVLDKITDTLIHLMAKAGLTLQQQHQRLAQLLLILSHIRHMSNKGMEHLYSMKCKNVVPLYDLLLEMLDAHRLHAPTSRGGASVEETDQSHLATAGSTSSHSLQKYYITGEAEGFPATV
Androgen receptor (Homo sapiens), sequence (P10275 whole entry, looked up): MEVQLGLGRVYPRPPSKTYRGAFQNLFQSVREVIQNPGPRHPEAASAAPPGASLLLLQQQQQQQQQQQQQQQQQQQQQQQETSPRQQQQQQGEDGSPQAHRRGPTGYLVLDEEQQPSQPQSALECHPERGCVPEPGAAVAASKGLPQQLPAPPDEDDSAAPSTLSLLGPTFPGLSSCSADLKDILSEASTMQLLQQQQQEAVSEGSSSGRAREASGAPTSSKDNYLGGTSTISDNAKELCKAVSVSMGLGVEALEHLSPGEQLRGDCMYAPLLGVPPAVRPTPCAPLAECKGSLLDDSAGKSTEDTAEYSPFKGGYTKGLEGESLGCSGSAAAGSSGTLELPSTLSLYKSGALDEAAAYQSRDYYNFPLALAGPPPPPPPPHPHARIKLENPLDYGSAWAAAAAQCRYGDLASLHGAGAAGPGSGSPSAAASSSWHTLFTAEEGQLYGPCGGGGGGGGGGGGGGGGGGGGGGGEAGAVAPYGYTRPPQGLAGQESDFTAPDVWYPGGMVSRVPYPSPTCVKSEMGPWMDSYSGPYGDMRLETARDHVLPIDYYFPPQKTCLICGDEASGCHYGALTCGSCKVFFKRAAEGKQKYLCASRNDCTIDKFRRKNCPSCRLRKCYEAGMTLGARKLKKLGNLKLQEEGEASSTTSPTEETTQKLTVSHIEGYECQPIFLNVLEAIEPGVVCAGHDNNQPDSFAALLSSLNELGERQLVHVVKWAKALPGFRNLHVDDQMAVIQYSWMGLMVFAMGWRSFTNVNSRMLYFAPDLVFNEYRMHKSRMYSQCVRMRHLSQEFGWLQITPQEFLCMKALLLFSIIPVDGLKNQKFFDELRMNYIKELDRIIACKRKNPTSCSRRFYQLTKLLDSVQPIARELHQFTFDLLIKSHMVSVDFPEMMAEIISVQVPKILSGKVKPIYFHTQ
Glucocorticoid receptor (Homo sapiens), sequence (P04150 whole entry, looked up): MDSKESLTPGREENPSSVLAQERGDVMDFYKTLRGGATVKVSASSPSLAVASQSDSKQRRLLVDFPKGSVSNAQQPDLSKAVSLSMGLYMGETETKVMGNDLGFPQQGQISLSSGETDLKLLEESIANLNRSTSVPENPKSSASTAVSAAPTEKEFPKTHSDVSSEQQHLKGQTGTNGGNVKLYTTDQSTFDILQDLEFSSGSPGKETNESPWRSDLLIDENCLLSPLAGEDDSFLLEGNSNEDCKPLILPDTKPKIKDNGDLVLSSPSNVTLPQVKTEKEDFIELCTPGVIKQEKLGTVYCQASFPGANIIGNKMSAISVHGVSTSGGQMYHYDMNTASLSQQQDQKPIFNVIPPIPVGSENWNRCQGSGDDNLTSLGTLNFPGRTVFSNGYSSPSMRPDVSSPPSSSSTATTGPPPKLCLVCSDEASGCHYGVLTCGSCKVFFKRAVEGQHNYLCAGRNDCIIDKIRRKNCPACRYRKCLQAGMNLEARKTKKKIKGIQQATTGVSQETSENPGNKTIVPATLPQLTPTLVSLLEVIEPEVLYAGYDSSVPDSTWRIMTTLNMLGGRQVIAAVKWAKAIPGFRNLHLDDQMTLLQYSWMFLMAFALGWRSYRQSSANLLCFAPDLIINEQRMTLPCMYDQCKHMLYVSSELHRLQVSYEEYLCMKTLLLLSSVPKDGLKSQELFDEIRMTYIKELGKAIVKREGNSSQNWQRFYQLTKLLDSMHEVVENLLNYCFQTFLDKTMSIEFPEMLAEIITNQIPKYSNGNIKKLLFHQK
Nuclear receptor subfamily 1 group I member 2 (Rattus norvegicus), sequence (Q9R1A7 whole entry, looked up): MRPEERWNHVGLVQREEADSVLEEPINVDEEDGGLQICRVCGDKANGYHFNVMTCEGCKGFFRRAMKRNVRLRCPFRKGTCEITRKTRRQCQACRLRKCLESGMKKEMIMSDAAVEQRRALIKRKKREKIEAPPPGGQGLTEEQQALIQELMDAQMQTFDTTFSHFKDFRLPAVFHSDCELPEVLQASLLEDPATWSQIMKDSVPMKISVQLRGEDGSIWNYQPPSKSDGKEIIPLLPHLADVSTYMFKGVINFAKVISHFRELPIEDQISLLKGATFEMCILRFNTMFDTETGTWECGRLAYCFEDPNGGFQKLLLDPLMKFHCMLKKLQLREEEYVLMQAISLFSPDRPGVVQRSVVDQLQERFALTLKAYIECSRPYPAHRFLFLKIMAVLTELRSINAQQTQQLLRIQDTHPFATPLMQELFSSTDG
Acetylcholinesterase (Homo sapiens), sequence (P22303 whole entry, looked up): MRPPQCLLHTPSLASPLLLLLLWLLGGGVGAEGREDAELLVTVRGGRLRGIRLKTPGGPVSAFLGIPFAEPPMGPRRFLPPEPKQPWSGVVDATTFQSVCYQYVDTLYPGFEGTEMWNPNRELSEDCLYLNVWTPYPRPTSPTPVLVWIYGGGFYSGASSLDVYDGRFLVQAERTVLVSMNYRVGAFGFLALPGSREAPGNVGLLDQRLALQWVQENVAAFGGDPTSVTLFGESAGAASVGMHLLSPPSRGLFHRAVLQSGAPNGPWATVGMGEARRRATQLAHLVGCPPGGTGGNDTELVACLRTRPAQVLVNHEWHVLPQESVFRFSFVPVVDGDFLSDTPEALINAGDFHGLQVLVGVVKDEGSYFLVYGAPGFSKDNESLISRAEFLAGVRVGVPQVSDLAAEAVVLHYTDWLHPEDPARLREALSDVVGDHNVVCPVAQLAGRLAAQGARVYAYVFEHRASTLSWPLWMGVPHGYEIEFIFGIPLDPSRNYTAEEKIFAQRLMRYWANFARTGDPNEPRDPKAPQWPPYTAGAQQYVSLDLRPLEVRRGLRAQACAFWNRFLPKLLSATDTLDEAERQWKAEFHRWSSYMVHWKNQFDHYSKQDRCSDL
Estrogen receptor beta (Homo sapiens), sequence (Q92731 whole entry, looked up): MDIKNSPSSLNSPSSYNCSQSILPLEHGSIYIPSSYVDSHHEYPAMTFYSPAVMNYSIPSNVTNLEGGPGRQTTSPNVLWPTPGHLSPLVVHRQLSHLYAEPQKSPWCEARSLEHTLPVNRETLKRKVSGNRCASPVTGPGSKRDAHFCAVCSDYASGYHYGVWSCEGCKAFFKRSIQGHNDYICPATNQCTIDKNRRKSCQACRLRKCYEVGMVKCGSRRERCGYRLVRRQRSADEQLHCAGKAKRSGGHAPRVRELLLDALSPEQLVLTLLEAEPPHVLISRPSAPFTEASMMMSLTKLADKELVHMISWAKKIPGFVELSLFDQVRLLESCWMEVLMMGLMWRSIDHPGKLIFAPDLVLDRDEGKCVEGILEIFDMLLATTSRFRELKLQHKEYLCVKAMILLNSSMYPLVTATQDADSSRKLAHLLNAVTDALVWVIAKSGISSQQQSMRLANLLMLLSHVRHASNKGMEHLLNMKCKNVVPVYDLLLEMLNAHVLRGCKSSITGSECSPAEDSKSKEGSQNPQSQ

Regarding `COc1ccc(C)cc1N`, the Potency result in [1], in test [2] and in test [3] was “inactive” in each case.
On to `C[C@@H]1[C@H]2Cc3ccc(O)cc3[C@]1(C)CCN2C`, for which the Potency result in test [4] is “inactive”.
Consider `Cc1ccc([N+](=O)[O-])cc1N`, for which the Potency entry in test [1] and in [3] was “inactive” each time. Further, in test [5], the call was inactive.
On to `COc1cc(C[C@H](C)N)c(OC)cc1C`, for which the Potency entry in test [6], in [7] and in [4] was “inactive” throughout.
With `CCN(CC)/[N+]([O-])=N/O`, the Potency entry in [6] and in test [4] was “inactive” throughout.
In the case of `C[C@@H]1[C@@H]2Cc3ccc(O)cc3[C@@]1(C)CCN2CCc1ccccc1`, the Potency entry in test [8] and in test [4] was “inactive” throughout.
On to `C1CN(P2(N3CC3)=NP(N3CC3)(N3CC3)=NP(N3CC3)(N3CC3)=N2)CCO1` (configuration not stated), for which the Potency result in test [8] and in [7] was “inactive” in each case. The PLD induction in test [4] was 0.928% [at 7.66 µM].
Regarding `O=C1OC(=O)c2c(Br)c(Br)c(Br)c(Br)c21`, the Potency entry in test [2] and in test [3] was “inactive” in each case.
`CCCCNC(C)(C)[P+](=O)O`: the Potency result in test [8], in [9], in test [10], in [11], in test [12] and in test [7] was “inactive” each time. The Potency result in test [4] is “inactive”.
In the case of `CC[N+](C)(CC)CCOC(=O)C(O)(c1ccccc1)c1ccccc1`, the Potency entry in test [1], in [8], in test [6], in test [7] and in test [14] was “inactive” in each case. Further, the max activation in test [13] is -2.16%.
On to `CCC1(c2ccccc2)C(=O)NC(=O)N(C(=O)c2ccccc2)C1=O` (configuration not stated), for which the Potency in [8] is 23.7 µM (active). In addition, in [6], the Potency result was “inactive”. In addition, in [13], the max activation was -3.53%.
Turning to `CC(C)C[C@H](CN)CC(=O)O`, the Potency result in test [6], in [7] and in test [14] was “inactive” throughout. In test [13], the max activation is -2.72%.
As to `COc1ccc2c3c1O[C@H]1C(=O)CC[C@H]4[C@@H](C2)N(C)CC[C@]314`, the Potency entry in test [7] and in [14] was “inactive” throughout. The max activation in [13] was -2.81%.
`Clc1ccc(C(Cn2ccnc2)OCc2csc3c(Cl)cccc23)c(Cl)c1` (configuration not stated): the Potency entry in [6] and in test [11] was “inactive” in each case.
Regarding `CCCCCCCCCC(=O)O[C@H]1CC[C@H]2[C@@H]3CCC4=CC(=O)CC[C@]4(C)[C@H]3CC[C@]12C`, the Potency entry in [8], in test [7] and in test [14] was “inactive” throughout. Also, the max activation in test [13] was -1.38%.
Regarding `CO[C@H]1[C@@H](O)C[C@H](O[C@H]2[C@@H](O)C[C@H](O[C@H]3[C@@H](O)C[C@H](O[C@H]4CC[C@@]5(C)[C@H](CC[C@@H]6[C@@H]5C[C@@H](O)[C@]5(C)[C@@H](C7=CC(=O)OC7)CC[C@]65O)C4)O[C@@H]3C)O[C@@H]2C)O[C@@H]1C`, the Potency was 0.699 µM (active) in [8], 0.338 µM (active) in test [9] and 1.68 µM (active) in test [12]. Besides, the max activation in [13] is -4.43%. Also, the Potency entry in test [14] is “inactive”.
For `C[C@]12CC[C@H](O)C[C@H]1CC[C@@H]1[C@@H]2CC[C@]2(C)[C@@H](c3ccc(=O)oc3)C[C@H]3O[C@]132`, the Potency in test [8] is 2.66 µM (active); in test [9] it was 6.01 µM (active); in [12], 21.1 µM (active); in [14], 3.98 µM (active).
In the case of `CN(C)[C@H](Cc1ccccc1)c1ccccc1`, in [13], the max activation is 0.224%. In addition, in test [14], the Potency result is “inactive”.
Take `CCN(CC)CCO[C@H]1CC[C@@]2(C)C(=CC[C@@H]3[C@@H]2CC[C@]2(C)C(=O)CC[C@@H]32)C1`: the Potency result in [7] was “inactive”. Besides, the max activation in test [13] is 3.39%.
With `Cc1cccc(C(C)c2cnc[nH]2)c1C` (configuration not stated), in test [13], the max activation was -0.62%. Further, the Potency result in [14] is “inactive”.
As to `CCCCC[C@@H](O)C1C(=O)OC(C)[C@H](O)/C=C/C=C/C=C/C=C/C=C(\C)C(O)C(O)C(O)C[C@H](O)C[C@H](O)C[C@H](O)C[C@H](O)C[C@@H]1O` (some centres not stated), the Potency entry in test [8], in [6] and in test [14] was “inactive” in each case. Further, in test [13], the max activation was 0.909%.

(Values after PubChem BioAssay (Tox21).)
